L major viab: inhibitors of Leishmania major promastigote growth; Leishmania major promastigotes, resazurin fluorescence viability; inhibition, % at 10 µM; hit rate 9% among 200,000; AID 1063; in the data active = inhibition above about 50%;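 note: promastigotes grown with compound for 44 hours at 28 °C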
RAM network inh: yeast RAM network inhibition | S. cerevisiae dse1pr::URA3 reporter, 5-FOA growth OD615, 2 d; analog-sensitive cbk1-as2 kinase mutant strain | inhibition, % at 50 µM | hit rate 1.8% among 190,000;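 active = inhibition above a set limit, 3 SD over mean compound inhibition, cut at about 8.4% in these data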;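 note: 0% = DMSO-only wells with no growth and 100% = 10 µM 1-NA-PP1 full growth; inhibition rescues growth on 5-FOA so higher OD means more RAM inhibition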
WT yeast gro inh: growth inhibition of WT yeast, mitochondrial fusion screen. AID 1362. mitochondrial fusion phenotypic screen, WT strain. inhibition, % at 10 µM. hit rate 2.1% among 190,000; in the data active = inhibition above about 58%; tested in S. cerevisiae
CHOP inhibitor: blocks CHOP induction under ER stress; CHO-K1 CHOP-promoter luciferase, tunicamycin-induced, 15-18 h; inhibition, % at 10 µM; hit rate 3.8% among 220,000;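 active = compounds that reduced the stress-induced luciferase reporter signal by more than about 70% of percent inhibition, limit read from the data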;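 note: 0% = tunicamycin plus vehicle and 100% = wells without tunicamycin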
Active calls of the source: *; . = not tested or not shown. Rows were chosen to be rich in hits. Some 13% of all compounds tested hit in one or more screens of this group.

SMILES	L major viab	RAM network inh	WT yeast gro inh	CHOP inhibitor
COCc1[nH]c(=S)[nH]c(=O)c1C	.	.	.	3
Cc1cc(C)n(C(=O)CCCn2nc(C)c([N+](=O)[O-])c2C)n1	22	1	-4	3
O=C(COc1ncnc2c(Cl)cc(Cl)cc12)Nc1cc([N+](=O)[O-])ccc1Cl	52*	1	3	60
Cc1cc(C)c2sc(N(CCCN(C)C)C(=O)c3ccc(Br)s3)nc2c1	54*	0	94*	50
CC1CCCCN1C(=O)CN1CCC(c2nc3ccc(Cl)cc3[nH]2)CC1 (stereo not given)	3	0	-3	3
O=C(c1cnn2c(C(F)F)cc(-c3ccccc3)nc12)N1CCCCC1c1cccnc1 (stereo not given)	.	.	.	14
COc1ccc(S(=O)(=O)N(C)CC(=O)N2CCC(C)CC2)cc1Cl	97*	1	-10	28
